# Data reported in PubChem BioAssay.
# Results filed as inconclusive are left out. Active and inactive are the calls of the source. Cut-off not given; nearly all actives show IC50 up to about 30 µM.
# Assay: growth inhibition of DIPG cells – cell-based, MIPE5.0 library, qHTS (AID 1347068);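 on IC50: cells exposed to compound for 48 hours before viability readout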
# Settings: SU-DIPG-XXV viability
SMILES,IC50,outcome
C[C@@H]1COC(Nc2ccc3ncnc(Nc4ccc(OCc5nccs5)c(Cl)c4)c3c2)=N1,23.5 µM (active),
CC(C)c1cnn2c(NCc3ccccc3)cc(NCCCCCCN)nc12,23.5 µM (active),
O=C1NCCc2[nH]c(-c3ccncc3)cc21,5.25 µM (active),
CNC(=O)c1ccc(N2C(=S)N(c3ccc(C#N)c(C(F)(F)F)c3)C(=O)C2(C)C)cc1F,,inactive
O=C(O)c1ccc2c(c1)nc(Nc1cccc(Cl)c1)c1ccncc12,7.42 µM (active),
COc1cc2c(NC3CCN(C(C)C)CC3)nc(C3CCCCC3)nc2cc1OCCCN1CCCC1,23.5 µM (active),
CC(C)C[C@H](NC(=O)CNC(=O)c1cc(Cl)ccc1Cl)B(O)O,0.105 µM (active),
CCc1ccc(C(=O)Nc2cc(CN3CCN(C)CC3)cc(C(F)(F)F)c2)cc1C#Cc1cnc2ccnn2c1,14.8 µM (active),
CC1(C)CCC(c2ccc(Cl)cc2)=C(CN2CCN(c3ccc(C(=O)NS(=O)(=O)c4ccc(N[C@H](CCN5CCOCC5)CSc5ccccc5)c(S(=O)(=O)C(F)(F)F)c4)cc3)CC2)C1,3.32 µM (active),
CC(C)CC(=O)Nc1n[nH]c2c1CN(C(=O)C1CCN(C)CC1)C2(C)C,10.5 µM (active),
CCOC(CN1C(=O)[C@](CC(=O)Nc2ccc(C)cc2)(NC(=O)Nc2ccc(C)cc2)c2ccccc21)OCC,23.5 µM (active),
CNC(=O)Nc1ccc(-c2nc(N3CC4CCC(C3)O4)c3cnn(C4CCC5(CC4)OCCO5)c3n2)cc1,1.86 µM (active),
CS[C@H]1SC[C@@H]2C(=O)N(C)[C@H](C(C)C)C(=O)OC[C@H](NC(=O)c3cnc4ccccc4n3)C(=O)N[C@H](C)C(=O)N(C)[C@H]1C(=O)N(C)[C@H](C(C)C)C(=O)OC[C@H](NC(=O)c1cnc3ccccc3n1)C(=O)N[C@H](C)C(=O)N2C,0.0132 µM (active),
